Only some compounds are listed: those with a hit (about 1.3% of all), similar ones and a draw of the others.
NCOA2 inhibitor: inhibition of GAL4-SRC2 driven luciferase reporter, primary screen, SRC2 inhibitor project, cell-based, luminescence; inhibition, % at 9 µM; Nuclear receptor coactivator 2 (Homo sapiens), Q15596; 0.17% of 370,000 active; HEK293 GAL4-SRC2 luciferase reporter;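 active means inhibition above the mean inhibition of all tested compounds plus 3 SD, set per campaign, cut at about 52% in these data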;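 further: 0% = DMSO treated cells and 100% = cells given Gossypol at 36 µM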
Target sequence (Q15596 whole entry, looked up, the tested form may be a part): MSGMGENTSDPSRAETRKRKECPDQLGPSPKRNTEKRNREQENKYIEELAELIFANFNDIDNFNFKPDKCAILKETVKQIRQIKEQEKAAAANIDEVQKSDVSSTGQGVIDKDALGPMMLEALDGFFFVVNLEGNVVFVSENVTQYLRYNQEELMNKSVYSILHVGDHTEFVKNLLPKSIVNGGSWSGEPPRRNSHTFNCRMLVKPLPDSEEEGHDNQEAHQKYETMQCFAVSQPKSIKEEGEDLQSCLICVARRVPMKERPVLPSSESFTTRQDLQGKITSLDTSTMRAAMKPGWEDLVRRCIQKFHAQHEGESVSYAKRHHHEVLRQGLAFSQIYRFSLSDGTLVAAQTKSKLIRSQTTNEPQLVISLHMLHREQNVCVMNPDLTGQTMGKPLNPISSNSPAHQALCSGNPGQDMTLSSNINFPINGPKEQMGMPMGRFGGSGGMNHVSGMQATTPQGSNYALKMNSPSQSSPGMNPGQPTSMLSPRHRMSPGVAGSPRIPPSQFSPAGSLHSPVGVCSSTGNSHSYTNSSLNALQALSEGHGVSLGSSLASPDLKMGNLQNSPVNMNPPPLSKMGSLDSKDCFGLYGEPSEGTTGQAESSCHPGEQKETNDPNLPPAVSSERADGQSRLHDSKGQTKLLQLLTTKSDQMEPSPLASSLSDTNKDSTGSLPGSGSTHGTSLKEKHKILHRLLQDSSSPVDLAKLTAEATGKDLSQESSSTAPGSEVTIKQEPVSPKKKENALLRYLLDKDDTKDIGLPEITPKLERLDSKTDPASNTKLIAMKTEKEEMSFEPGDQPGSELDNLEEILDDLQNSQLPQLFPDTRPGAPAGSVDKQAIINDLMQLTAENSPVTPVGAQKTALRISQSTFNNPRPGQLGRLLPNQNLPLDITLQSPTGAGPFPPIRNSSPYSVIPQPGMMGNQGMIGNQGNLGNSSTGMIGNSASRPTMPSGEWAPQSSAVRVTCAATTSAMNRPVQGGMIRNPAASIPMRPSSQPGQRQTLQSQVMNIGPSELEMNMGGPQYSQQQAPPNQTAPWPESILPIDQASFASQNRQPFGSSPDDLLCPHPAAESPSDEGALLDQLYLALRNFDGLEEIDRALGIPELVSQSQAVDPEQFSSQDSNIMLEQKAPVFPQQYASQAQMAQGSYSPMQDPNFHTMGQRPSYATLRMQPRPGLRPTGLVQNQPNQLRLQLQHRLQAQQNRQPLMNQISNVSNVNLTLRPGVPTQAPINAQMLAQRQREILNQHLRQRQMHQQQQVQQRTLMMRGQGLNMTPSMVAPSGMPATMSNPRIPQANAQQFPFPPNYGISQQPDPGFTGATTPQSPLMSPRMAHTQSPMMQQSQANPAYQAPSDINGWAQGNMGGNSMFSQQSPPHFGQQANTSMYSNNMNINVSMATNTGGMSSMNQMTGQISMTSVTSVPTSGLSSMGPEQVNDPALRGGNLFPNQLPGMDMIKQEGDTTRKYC
NCOA1 inh: SRC1 coactivator transcriptional activity inhibitors, primary screen, cell-based, luminescence | AID 588354, 2011 | 0.12% of 360,000 active | HEK293 GAL4-SRC1 luciferase reporter | Nuclear receptor coactivator 1 (Homo sapiens), Q15788 | inhibition, % at 3.6 µM;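 active means inhibition above the campaign mean plus 3 SD, with each screening campaign given its own cutoff, cut at about 60% in these data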;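 further: 0% = DMSO treated cells and 100% = gossypol at 36 µM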
SRC3 inh: SRC3 coactivator transcriptional activity inhibitors, primary screen, cell-based, luminescence | Nuclear receptor coactivator 3 (Homo sapiens), Q9Y6Q9 | HEK293 GAL4-SRC3 luciferase reporter | inhibition, % at 3.6 µM | 0.17% of 360,000 active | AID 588352, 2011;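 active means inhibition above a per-campaign cutoff, the mean of all compounds plus 3 SD, cut at about 60% in these data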;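 further: 0% = DMSO-treated cells and 100% = gossypol-treated cells at 36 µM; higher means less SRC3-driven luciferase light from the GAL4 reporter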
Gli-Sufu antag: Gli-Sufu pathway antagonists, primary screen, luciferase luminescence, Sufu-KO-LIGHT cells, uHTS. Sufu-KO-LIGHT fibroblasts, Gli luciferase reporter luminescence. inhibition, % at 5 µM. 0.74% of 340,000 active. AID 588413, 2011;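 active means inhibition above about 55%, limit read from the data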;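 further: 0% = DMSO-treated cells and 100% = wells with medium but no cells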
NR5A2 inv ag: LRH-1 (NR5A2) inverse agonists, primary screen, cell-based, luminescence, HEK293T, StAR-luciferase reporter. inhibition, % at 3.6 µM. 0.13% of 360,000 active. LRH-1 transfected, 24 h. Nuclear receptor subfamily 5 group A member 2 (Homo sapiens), O00482. AID 602396, 2012;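 active means inhibition above the mean inhibition of all tested compounds plus 3 SD, cut at about 73% in these data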;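 further: 0% = DMSO wells and 100% = reporter-only cells lacking LRH-1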
COUP-TFII inh: NR2F2 transcriptional activity inhibitors, primary screen, cell-based, luciferase reporter, HEK293T, luminescence | COUP transcription factor 2 (Homo sapiens), P24468 | HEK293T NGFI-A luciferase reporter | inhibition, % at 8.6 µM | 0.7% of 370,000 active;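 active means inhibition above a per-plate cutoff, mean inhibition of test wells between control levels plus 3 SD, cut at about 38% in these data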;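 further: cells cotransfected with COUP-TFII expression vector driving the NGFI-A reporter; 0% = median of COUP-TF2 test wells and 100% = reporter-only cells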
Numbers without * were called inactive.

`COc1cc(-c2nnc(-c3ccccc3)o2)cc(OC)c1OC` gave NCOA2 inhibitor -20, NCOA1 inh -6, SRC3 inh -7, Gli-Sufu antag -4, NR5A2 inv ag -13 and COUP-TFII inh -4.
O=c1oc(-c2ccccc2)cc2ccccc12 was read as NCOA2 inhibitor -50, NCOA1 inh -57, SRC3 inh -52, NR5A2 inv ag -106 and COUP-TFII inh -47.
Screening O=C1[C@@H]2Cc3c([nH]c4ccccc34)C(c3ccc([N+](=O)[O-])cc3)N2C(=O)CN1C1CC1 (stereo partly specified) returned NCOA2 inhibitor -8, NCOA1 inh 75*, SRC3 inh 69*, Gli-Sufu antag 34, NR5A2 inv ag 51 and COUP-TFII inh 26.
For Cn1c(CNC(=O)CCNC(=O)c2ccccc2F)cc(=O)n(C)c1=O the results were NCOA2 inhibitor 11, NCOA1 inh -13, SRC3 inh 4, Gli-Sufu antag 1, NR5A2 inv ag 18 and COUP-TFII inh -5.
For COc1ccc(C[N+]2=C(N)NC3=C4CCCCC4n4c(=O)n(-c5ccccc5)c(=O)n4C3C2)c(OC)c1 (stereo unspecified) the results were NCOA2 inhibitor 15 and COUP-TFII inh 1.
O=C(Nc1ccc([N+](=O)[O-])cc1Cl)c1cc(Cl)ccc1O was read as NCOA2 inhibitor -64, NCOA1 inh -94, SRC3 inh -83, Gli-Sufu antag 56*, NR5A2 inv ag -113 and COUP-TFII inh -12.
Screening O=C(CCN1CCCC1=O)NC1CCCc2c1cnn2-c1ccccc1F (stereo unspecified) returned NCOA2 inhibitor 9, NCOA1 inh 2, SRC3 inh -4, Gli-Sufu antag -3, NR5A2 inv ag 8 and COUP-TFII inh 3.
Screening S=C(c1ccc(-c2ccccc2)cc1)N1CCOCC1 returned NCOA2 inhibitor 52*, NCOA1 inh 35, SRC3 inh 35, Gli-Sufu antag -2, NR5A2 inv ag 6 and COUP-TFII inh 34.
COc1cccc(CN(C)C(=O)c2cccc(S(=O)(=O)N3CCN(Cc4ccccc4)CC3)c2)c1OC was read as NCOA2 inhibitor -1, NCOA1 inh -16, SRC3 inh 19, Gli-Sufu antag 37, NR5A2 inv ag 9 and COUP-TFII inh 18.
`O=C(NCC1COc2ccccc2O1)c1ccc(NC(=O)c2cccc(F)c2F)cc1` (stereo unspecified) gave NCOA2 inhibitor 8 and COUP-TFII inh -4.
Screening CC(=O)C1=C(c2ccc(Br)cc2)C(=O)c2ccccc2C1=O returned NCOA2 inhibitor 70*, NCOA1 inh 91*, SRC3 inh 92*, Gli-Sufu antag 16, NR5A2 inv ag 85* and COUP-TFII inh 71*.
`CCCC(=O)Nc1cccc(NC(=O)c2ccccc2Br)c1` gave NCOA2 inhibitor 52*, NCOA1 inh 0, SRC3 inh 12, Gli-Sufu antag 0, NR5A2 inv ag 0 and COUP-TFII inh 0.
`COc1ccc(OC)c(NC(=O)Cc2nn(C)c(=O)c3ccccc23)c1` gave NCOA2 inhibitor -2, NCOA1 inh -15, SRC3 inh 13, Gli-Sufu antag 16, NR5A2 inv ag 12 and COUP-TFII inh 18.
Screening CN(Cc1cnc2nc(N)nc(N)c2n1)c1ccc(C(=O)NC(CCC(=O)O)C(=O)O)cc1C(F)(F)F (stereo unspecified) returned NCOA2 inhibitor -16, NCOA1 inh 67*, SRC3 inh 73*, Gli-Sufu antag 34, NR5A2 inv ag 45 and COUP-TFII inh -20.
`O=C(CC1CCCC1)N1CC[C@H]2[C@H](CCCN2Cc2ccc(F)cc2)C1` gave NCOA2 inhibitor 17 and COUP-TFII inh 7.
Screening O=C(N[C@@H]1C[C@@H]2O[C@@H](CO)CC[C@@H]2O[C@@H]1CCc1ccc(-c2cccnc2)cc1)c1cccc(F)c1 returned NCOA2 inhibitor 20 and COUP-TFII inh 5.
`Cc1ccc(S(=O)(=O)/C(=C/Cl)NC(=O)c2ccccc2)cc1` gave NCOA2 inhibitor 61*, NCOA1 inh 15, SRC3 inh 52, Gli-Sufu antag -8, NR5A2 inv ag 49 and COUP-TFII inh 30.
Screening C=CC[n+]1ccc(/C=C2\C=Cc3cc(C)ccc3N2CC)c2ccccc21 returned NCOA1 inh 51, SRC3 inh 73*, Gli-Sufu antag 88* and NR5A2 inv ag 86*.
For CCC(=O)N(C1=C(NC)C(=O)c2ccccc2C1=O)C(C)C the results were NCOA2 inhibitor 13, NCOA1 inh -13, SRC3 inh 11, Gli-Sufu antag -4, NR5A2 inv ag 22 and COUP-TFII inh 8.
For COc1cc(/C=N/NC(=Nc2ccc(C)cc2)c2nc3ccccc3s2)ccc1O the results were NCOA2 inhibitor 25, NCOA1 inh 84*, SRC3 inh 85*, Gli-Sufu antag -29, NR5A2 inv ag -14 and COUP-TFII inh 28.
Screening CCOC(=O)C1(Cc2ccc(OC)cc2)CCN(C(=O)c2sc(C)nc2C)CC1 returned NCOA2 inhibitor 31, NCOA1 inh 5, SRC3 inh 6, Gli-Sufu antag 17, NR5A2 inv ag -2 and COUP-TFII inh -4.
`O=C1c2c(O)ccc(O)c2C(=O)c2c(NCCNCCO)ccc(NCCNCCO)c21` gave NCOA2 inhibitor -362, NCOA1 inh 65*, SRC3 inh 24, Gli-Sufu antag 77*, NR5A2 inv ag 35 and COUP-TFII inh -35.
Screening COc1ccc2c(c1)CN1C(=O)N(Cc3ccc(F)cc3)S(=O)(=O)CC21 (stereo unspecified) returned NCOA2 inhibitor 10 and COUP-TFII inh 24.
For COc1ccc(CN2C(C(=O)NC3CCCC3)CSCCS2(=O)=O)cc1 (stereo unspecified) the results were NCOA2 inhibitor 28 and COUP-TFII inh -26.
Screening Cc1nc2ccc(NS(=O)(=O)c3ccc4c(c3)OCCO4)cc2s1 returned NCOA2 inhibitor 25, NCOA1 inh 17, SRC3 inh 13, Gli-Sufu antag 10, NR5A2 inv ag 41 and COUP-TFII inh 65*.
Screening C[C@@]12C(=O)OC(=O)[C@]1(C)C1CCC2O1 returned NCOA2 inhibitor 61*, NCOA1 inh 53, SRC3 inh 71*, Gli-Sufu antag 40, NR5A2 inv ag 59 and COUP-TFII inh 66*.
`COc1cc(-c2coc3c(C(=O)NCc4ccc(N(C)C)cc4)cccc23)ccc1O` gave NCOA2 inhibitor -20, NCOA1 inh -1, SRC3 inh -6, NR5A2 inv ag 22 and COUP-TFII inh -6.
